Measurements published in the supplement of paper PMC11732987, “Enantioselective OTUD7B fragment discovery through chemoproteomics screening and high-throughput optimisation” (Communications Chemistry, 2025).

Assays:
Assay in all cases: log2 ratio of Biotin-Ahx-Ub-VS probe labelling (fragment/DMSO); higher = less target engagement (more negative = stronger competition), active = hit call of the paper (q ≤ 0.05, log2 ratio ≤ -1)
Conditions in all cases: compound concentration: 200 uM; treatment time: 3 h
USP34 = USP34 (UniProt Q70CQ2)
Chain of USP34 (Q70CQ2 whole entry, the tested form may be a part): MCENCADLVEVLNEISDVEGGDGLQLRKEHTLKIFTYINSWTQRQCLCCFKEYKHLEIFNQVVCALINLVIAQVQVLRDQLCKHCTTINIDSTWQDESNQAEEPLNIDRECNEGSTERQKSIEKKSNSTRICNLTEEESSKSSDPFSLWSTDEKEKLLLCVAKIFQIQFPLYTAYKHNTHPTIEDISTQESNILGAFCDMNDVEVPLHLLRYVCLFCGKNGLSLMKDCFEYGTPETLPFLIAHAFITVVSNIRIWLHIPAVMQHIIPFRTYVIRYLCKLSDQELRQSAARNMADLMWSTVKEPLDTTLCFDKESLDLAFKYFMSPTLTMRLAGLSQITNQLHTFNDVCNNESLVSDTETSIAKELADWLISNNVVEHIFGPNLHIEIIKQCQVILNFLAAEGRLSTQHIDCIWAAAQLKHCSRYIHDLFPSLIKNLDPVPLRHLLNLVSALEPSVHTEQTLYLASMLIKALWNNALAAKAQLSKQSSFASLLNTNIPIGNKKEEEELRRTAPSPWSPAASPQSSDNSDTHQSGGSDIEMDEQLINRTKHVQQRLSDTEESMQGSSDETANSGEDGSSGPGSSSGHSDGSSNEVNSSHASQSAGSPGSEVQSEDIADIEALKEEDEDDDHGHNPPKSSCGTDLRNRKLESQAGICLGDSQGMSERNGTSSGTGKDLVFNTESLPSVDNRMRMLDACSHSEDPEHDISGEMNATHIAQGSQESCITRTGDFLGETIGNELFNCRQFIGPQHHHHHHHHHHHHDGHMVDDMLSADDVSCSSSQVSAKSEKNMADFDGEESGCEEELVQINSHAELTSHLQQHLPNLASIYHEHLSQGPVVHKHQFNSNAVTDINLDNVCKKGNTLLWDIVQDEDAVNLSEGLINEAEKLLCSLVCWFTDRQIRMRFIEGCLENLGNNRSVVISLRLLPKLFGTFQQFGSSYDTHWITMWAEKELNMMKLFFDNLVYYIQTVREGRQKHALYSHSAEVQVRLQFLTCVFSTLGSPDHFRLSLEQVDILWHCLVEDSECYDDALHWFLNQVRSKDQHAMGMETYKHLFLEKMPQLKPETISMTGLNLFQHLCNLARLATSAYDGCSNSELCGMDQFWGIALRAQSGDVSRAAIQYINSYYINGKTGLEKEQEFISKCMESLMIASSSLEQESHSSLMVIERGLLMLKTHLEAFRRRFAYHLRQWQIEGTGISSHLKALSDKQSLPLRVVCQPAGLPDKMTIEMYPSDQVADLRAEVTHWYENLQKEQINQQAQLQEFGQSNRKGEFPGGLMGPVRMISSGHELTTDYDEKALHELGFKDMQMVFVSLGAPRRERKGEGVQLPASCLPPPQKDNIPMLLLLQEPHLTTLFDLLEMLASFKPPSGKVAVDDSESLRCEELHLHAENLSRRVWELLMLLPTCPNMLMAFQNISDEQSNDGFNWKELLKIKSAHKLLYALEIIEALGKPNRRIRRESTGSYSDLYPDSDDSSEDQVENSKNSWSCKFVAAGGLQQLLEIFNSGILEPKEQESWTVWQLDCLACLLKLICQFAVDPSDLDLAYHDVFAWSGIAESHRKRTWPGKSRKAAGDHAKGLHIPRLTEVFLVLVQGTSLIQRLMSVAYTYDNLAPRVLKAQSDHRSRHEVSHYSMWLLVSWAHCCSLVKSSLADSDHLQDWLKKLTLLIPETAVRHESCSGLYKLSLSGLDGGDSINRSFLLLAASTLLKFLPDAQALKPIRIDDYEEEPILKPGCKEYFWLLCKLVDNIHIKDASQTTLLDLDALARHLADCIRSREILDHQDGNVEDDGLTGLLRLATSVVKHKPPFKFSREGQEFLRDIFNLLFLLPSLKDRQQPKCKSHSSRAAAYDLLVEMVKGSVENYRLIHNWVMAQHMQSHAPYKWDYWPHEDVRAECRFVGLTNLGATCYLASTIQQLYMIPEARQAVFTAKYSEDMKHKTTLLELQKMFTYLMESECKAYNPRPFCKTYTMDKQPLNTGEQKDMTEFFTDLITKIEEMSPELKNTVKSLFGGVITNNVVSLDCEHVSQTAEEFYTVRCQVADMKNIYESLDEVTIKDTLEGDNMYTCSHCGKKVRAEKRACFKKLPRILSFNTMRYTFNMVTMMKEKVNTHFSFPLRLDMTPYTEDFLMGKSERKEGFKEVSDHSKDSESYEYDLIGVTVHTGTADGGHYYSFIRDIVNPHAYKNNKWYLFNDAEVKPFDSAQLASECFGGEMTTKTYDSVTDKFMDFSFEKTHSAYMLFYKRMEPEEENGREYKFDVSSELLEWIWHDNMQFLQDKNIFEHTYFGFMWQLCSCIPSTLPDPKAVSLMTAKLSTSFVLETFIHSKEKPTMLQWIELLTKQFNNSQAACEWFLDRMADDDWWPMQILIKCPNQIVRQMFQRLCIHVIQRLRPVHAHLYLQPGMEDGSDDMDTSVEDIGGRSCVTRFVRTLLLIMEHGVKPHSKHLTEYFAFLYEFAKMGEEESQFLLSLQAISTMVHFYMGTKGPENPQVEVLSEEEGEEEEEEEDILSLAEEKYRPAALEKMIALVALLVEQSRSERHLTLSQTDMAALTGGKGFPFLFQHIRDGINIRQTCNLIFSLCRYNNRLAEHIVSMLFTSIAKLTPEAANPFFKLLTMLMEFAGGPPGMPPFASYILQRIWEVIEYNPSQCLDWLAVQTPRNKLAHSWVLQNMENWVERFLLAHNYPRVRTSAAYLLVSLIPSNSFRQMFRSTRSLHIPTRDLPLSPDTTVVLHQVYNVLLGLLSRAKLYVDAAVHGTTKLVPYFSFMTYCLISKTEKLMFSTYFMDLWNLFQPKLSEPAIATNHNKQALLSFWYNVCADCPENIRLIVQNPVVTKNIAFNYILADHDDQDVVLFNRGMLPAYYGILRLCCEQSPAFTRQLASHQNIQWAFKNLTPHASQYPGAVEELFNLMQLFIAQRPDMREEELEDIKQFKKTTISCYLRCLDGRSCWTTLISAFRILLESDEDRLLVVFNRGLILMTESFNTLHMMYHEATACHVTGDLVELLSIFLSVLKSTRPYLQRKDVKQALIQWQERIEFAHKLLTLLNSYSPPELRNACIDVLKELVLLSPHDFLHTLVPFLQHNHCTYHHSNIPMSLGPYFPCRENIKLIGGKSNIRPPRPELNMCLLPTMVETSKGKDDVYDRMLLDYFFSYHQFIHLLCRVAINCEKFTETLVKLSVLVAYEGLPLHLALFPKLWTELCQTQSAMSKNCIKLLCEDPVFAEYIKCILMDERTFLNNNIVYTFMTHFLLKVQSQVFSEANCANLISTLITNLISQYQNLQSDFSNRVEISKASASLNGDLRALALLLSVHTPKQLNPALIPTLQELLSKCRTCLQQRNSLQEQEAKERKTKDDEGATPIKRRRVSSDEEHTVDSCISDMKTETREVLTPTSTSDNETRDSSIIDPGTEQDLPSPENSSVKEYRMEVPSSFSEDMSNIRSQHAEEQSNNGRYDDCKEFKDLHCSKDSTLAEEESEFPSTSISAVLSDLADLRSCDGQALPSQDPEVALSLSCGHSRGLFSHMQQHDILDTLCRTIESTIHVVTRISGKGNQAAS
Procedure, shortened: (§1)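 HEK293T lysate (495 µg per sample, in Tris/CHAPS/IGEPAL buffer with protease inhibitors) was exposed in triplicate for 3 h to fragment at 200 µM or to vehicle, then to Biotin-Ahx-Ub-VS at 0.5 µM final for 1 h. Labelled DUBs were enriched on NeutrAvidin, digested with LysC and trypsin, and analysed by diaPASEF LC-MS/MS. Spectronaut label-free quantities were normalised to the global median, and values are average log2 ratios of fragment over vehicle from an unpaired t-test. Only proteins with ≥2 unique peptides were used.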

USP36 = target: T1, USP36 (UniProt Q9P275)
T1 sequence (whole entry): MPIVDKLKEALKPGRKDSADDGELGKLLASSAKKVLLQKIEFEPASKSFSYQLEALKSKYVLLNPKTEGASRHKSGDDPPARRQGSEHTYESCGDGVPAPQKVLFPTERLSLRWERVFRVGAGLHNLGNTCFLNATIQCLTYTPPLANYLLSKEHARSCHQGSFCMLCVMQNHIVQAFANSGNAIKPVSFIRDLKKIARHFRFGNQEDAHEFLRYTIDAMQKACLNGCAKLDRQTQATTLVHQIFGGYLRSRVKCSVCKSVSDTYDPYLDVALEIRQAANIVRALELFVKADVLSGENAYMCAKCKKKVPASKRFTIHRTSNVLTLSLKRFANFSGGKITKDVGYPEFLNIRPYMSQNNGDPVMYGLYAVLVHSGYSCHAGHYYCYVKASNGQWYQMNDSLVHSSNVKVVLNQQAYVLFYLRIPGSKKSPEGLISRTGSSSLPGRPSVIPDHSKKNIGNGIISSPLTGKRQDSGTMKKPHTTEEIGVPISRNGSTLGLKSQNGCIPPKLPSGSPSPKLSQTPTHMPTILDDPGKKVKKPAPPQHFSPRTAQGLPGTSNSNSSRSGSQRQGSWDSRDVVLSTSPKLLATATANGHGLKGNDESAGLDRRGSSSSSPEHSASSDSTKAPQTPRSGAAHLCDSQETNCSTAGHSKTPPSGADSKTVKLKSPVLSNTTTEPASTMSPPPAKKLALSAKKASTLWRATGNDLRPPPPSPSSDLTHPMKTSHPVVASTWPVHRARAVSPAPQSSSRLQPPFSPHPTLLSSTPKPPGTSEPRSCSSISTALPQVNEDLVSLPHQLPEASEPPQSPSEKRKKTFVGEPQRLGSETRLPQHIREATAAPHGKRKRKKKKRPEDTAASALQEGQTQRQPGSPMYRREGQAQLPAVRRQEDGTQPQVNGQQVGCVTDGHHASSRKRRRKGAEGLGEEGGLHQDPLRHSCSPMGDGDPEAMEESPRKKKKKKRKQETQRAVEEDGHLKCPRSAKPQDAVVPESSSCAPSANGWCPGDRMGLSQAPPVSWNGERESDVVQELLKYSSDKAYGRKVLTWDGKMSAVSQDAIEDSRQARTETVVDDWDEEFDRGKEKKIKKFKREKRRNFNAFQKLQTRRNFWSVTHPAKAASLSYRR
Procedure, shortened: as §1

USP38 = target: T2, USP38 (UniProt Q8NB14)
T2 sequence (whole entry): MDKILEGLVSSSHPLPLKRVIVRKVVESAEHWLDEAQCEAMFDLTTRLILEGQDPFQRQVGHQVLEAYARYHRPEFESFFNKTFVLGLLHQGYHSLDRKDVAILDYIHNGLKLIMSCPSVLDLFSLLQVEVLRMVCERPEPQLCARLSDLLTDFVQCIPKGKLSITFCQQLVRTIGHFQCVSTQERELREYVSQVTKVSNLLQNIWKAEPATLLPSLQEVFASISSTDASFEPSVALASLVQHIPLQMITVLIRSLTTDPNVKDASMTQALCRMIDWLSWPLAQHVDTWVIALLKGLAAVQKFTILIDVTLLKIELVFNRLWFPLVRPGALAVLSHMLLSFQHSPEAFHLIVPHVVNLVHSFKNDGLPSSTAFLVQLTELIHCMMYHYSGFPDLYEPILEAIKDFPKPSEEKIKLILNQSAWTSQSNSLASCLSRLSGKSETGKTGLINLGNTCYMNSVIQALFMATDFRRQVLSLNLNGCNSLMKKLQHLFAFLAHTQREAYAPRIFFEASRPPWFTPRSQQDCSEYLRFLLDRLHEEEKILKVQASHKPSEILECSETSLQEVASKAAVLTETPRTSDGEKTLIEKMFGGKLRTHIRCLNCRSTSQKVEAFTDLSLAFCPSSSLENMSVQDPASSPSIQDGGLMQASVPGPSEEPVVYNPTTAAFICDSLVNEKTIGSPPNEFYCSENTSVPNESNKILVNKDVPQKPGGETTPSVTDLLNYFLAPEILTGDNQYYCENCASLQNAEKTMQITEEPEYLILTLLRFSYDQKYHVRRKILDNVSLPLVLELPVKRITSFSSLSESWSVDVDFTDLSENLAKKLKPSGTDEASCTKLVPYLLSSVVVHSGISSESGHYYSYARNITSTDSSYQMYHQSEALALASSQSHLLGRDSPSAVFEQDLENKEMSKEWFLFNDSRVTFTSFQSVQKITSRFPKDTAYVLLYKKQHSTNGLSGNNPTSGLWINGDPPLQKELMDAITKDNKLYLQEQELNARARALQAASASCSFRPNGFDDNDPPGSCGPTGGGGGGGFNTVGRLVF
Procedure, shortened: as §1

USP39 = target: T3, USP39 (UniProt Q53GS9)
T3 sequence (whole entry): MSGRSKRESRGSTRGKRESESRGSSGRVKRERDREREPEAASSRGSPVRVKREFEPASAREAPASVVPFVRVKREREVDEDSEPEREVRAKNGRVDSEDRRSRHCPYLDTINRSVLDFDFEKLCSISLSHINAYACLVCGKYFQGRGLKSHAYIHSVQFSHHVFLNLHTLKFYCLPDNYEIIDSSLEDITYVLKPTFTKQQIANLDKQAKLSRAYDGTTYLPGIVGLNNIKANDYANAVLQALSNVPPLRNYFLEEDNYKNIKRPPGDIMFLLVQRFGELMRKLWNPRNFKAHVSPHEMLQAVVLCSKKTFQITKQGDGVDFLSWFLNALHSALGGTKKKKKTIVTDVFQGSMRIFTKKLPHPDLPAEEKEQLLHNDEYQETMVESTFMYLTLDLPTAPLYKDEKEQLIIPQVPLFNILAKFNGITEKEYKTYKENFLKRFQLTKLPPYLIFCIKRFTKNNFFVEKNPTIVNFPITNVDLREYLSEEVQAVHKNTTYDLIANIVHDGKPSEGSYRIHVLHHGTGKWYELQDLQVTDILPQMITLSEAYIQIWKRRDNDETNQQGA
Procedure, shortened: as §1

USP4 = target: T4, USP4 (UniProt Q13107)
T4 sequence (whole entry): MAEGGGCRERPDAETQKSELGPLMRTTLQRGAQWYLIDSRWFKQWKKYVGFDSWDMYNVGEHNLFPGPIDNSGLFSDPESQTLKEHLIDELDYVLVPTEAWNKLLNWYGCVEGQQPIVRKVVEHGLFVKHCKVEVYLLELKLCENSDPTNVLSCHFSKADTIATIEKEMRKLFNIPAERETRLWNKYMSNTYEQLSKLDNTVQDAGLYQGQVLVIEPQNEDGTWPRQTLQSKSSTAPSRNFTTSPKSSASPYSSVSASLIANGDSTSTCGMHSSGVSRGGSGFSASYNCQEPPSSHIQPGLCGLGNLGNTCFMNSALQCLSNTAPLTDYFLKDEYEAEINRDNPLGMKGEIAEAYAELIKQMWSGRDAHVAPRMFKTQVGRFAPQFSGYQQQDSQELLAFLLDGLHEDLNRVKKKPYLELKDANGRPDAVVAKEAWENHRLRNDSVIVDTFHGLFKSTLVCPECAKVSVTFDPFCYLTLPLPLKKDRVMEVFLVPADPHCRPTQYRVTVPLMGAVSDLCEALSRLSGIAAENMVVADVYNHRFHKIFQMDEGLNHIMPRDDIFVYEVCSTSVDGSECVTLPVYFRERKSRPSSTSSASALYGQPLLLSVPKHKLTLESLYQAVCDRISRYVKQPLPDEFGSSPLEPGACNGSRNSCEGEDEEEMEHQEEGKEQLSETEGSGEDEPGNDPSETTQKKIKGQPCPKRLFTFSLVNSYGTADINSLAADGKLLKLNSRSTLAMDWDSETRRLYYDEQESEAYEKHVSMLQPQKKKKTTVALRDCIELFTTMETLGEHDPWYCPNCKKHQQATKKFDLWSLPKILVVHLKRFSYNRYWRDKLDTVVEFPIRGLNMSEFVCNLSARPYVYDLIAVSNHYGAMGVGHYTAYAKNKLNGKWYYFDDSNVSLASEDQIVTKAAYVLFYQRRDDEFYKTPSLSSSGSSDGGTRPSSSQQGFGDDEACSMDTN
Procedure, shortened: as §1

Measured: log2 ratio of Biotin-Ahx-Ub-VS probe labelling

O=C(CCl)NC1CCOc2ccccc21 (stereo not given)
inactive: USP34 -0.539 | USP36 -0.388 | USP38 -0.738 | USP39 -0.0973 | USP4 -0.674
